From publication PMC9911399, “Two distinct binding modes provide the RNA-binding protein RbFox with extraordinary sequence specificity”
Positions count from the first letter of the chain named. Whole data set: some 16,000 sequences, median “ka relative to ugcaugu” near 0.0091, cut for the highest 2% near 0.032. The sample holds the highest values, similar sequences and a random draw of the others, so the mix is not that of the screen.

T1: RBFOX1 RRM (Homo sapiens, UniProt Q9NWB1 109-208)
T1 sequence: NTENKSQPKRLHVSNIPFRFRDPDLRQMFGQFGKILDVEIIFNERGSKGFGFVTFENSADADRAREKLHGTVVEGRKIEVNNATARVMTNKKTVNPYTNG

B1: AGGACGU (DNA:RNA)
RNA: GGGAGACCGGAAUUCAGAUUGUCCAGGACGUUUAAAUCCCGUCGUAGCCACCA
DNA 1: CAATCTGAATTCCGGTCTCCC
DNA 2: TGGTGGCTACGACGGGATT
B2: GAUCGUC (DNA:RNA)
RNA: GGGAGACCGGAAUUCAGAUUGUCCGAUCGUCUUAAAUCCCGUCGUAGCCACCA
DNA 1: CAATCTGAATTCCGGTCTCCC
DNA 2: TGGTGGCTACGACGGGATT
B3: AUUACAA (DNA:RNA)
RNA: B1 RNA with G26U, G27U, G30A, U31A
DNA 1: CAATCTGAATTCCGGTCTCCC
DNA 2: TGGTGGCTACGACGGGATT
B4: CCUAUUU (DNA:RNA)
RNA: B1 RNA with A25C, G26C, G27U, C29U, G30U
DNA 1: CAATCTGAATTCCGGTCTCCC
DNA 2: TGGTGGCTACGACGGGATT
B5: CUUAUAA (DNA:RNA)
RNA: B1 RNA with A25C, G26U, G27U, C29U, G30A, U31A
DNA 1: CAATCTGAATTCCGGTCTCCC
DNA 2: TGGTGGCTACGACGGGATT
B6: CGGGUAA (DNA:RNA)
RNA: B1 RNA with A25C, A28G, C29U, G30A, U31A
DNA 1: CAATCTGAATTCCGGTCTCCC
DNA 2: TGGTGGCTACGACGGGATT
B7: CAGCGAG (DNA:RNA)
RNA: B2 RNA with G25C, U27G, U30A, C31G
DNA 1: CAATCTGAATTCCGGTCTCCC
DNA 2: TGGTGGCTACGACGGGATT
B8: GGGGGUU (DNA:RNA)
RNA: B1 RNA with A25G, A28G, C29G, G30U
DNA 1: CAATCTGAATTCCGGTCTCCC
DNA 2: TGGTGGCTACGACGGGATT
B9: CGGGGUU (DNA:RNA)
RNA: B1 RNA with A25C, A28G, C29G, G30U
DNA 1: CAATCTGAATTCCGGTCTCCC
DNA 2: TGGTGGCTACGACGGGATT
B10: GGUUUUU (DNA:RNA)
RNA: B2 RNA with A26G, C28U, G29U, C31U
DNA 1: CAATCTGAATTCCGGTCTCCC
DNA 2: TGGTGGCTACGACGGGATT
B11: CGGGGGU (DNA:RNA)
RNA: B1 RNA with A25C, A28G, C29G
DNA 1: CAATCTGAATTCCGGTCTCCC
DNA 2: TGGTGGCTACGACGGGATT
B12: GCGGGGU (DNA:RNA)
RNA: B1 RNA with A25G, G26C, A28G, C29G
DNA 1: CAATCTGAATTCCGGTCTCCC
DNA 2: TGGTGGCTACGACGGGATT
B13: GGGGGGU (DNA:RNA)
RNA: B1 RNA with A25G, A28G, C29G
DNA 1: CAATCTGAATTCCGGTCTCCC
DNA 2: TGGTGGCTACGACGGGATT
B14: GCGGGUU (DNA:RNA)
RNA: B2 RNA with A26C, U27G, C28G, C31U
DNA 1: CAATCTGAATTCCGGTCTCCC
DNA 2: TGGTGGCTACGACGGGATT
B15: CCGGGGU (DNA:RNA)
RNA: B1 RNA with A25C, G26C, A28G, C29G
DNA 1: CAATCTGAATTCCGGTCTCCC
DNA 2: TGGTGGCTACGACGGGATT
B16: GGGGUUU (DNA:RNA)
RNA: B1 RNA with A25G, A28G, C29U, G30U
DNA 1: CAATCTGAATTCCGGTCTCCC
DNA 2: TGGTGGCTACGACGGGATT
B17: AUGGUGU (DNA:RNA)
RNA: B1 RNA with G26U, A28G, C29U
DNA 1: CAATCTGAATTCCGGTCTCCC
DNA 2: TGGTGGCTACGACGGGATT
B18: CAUGUGU (DNA:RNA)
RNA: B1 RNA with A25C, G26A, G27U, A28G, C29U
DNA 1: CAATCTGAATTCCGGTCTCCC
DNA 2: TGGTGGCTACGACGGGATT
B19: AGAAGGC (DNA:RNA)
RNA: B1 RNA with G27A, C29G, U31C
DNA 1: CAATCTGAATTCCGGTCTCCC
DNA 2: TGGTGGCTACGACGGGATT
B20: GAAUGAG (DNA:RNA)
RNA: B2 RNA with U27A, C28U, U30A, C31G
DNA 1: CAATCTGAATTCCGGTCTCCC
DNA 2: TGGTGGCTACGACGGGATT

target: T1, RBFOX1 RRM; experiment: EMSA; HiTS-Eq, 1 nM pool, 10 min; buffer printed only for the single-RNA assays: 10 mM Tris pH 7.5, 150 mM NaCl, 3.4 mM EDTA, 0.001% NP-40, 30 C; conditions: tags: His6 N-terminal (pET28a); label: 5' 32P
Procedure, shortened: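 Purified wild-type or mutant RbFox RRM at increasing concentrations was equilibrated with 1 nM of 5′-radiolabelled RNA carrying 7 randomized nucleotides for 10 min in 50 µL. Unbound RNA was separated by 8% native PAGE and sequenced. Relative association constants came from read-count changes of each RNA species compared with the control reaction, normalised to the cognate motif.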

**Q.** With B1 as the binder, how does the binding signal read?
**A.** Its binding signal is 0.0265 KA relative to UGCAUGU.

**Q.** Which binding signal does the source give for B2 here?
**A.** Its binding signal is 0.0199 KA relative to UGCAUGU.

**Q.** B3 was tested. Which binding signal did it give?
**A.** Its binding signal is 0.000272 KA relative to UGCAUGU.

**Q.** For B4, which binding signal is on record?
**A.** Its binding signal is 0.00115 KA relative to UGCAUGU.

**Q.** With B5 as the binder, how does the binding signal read?
**A.** Its binding signal is 0.00174 KA relative to UGCAUGU.

**Q.** How did the binding signal turn out when B6 was run?
**A.** Its binding signal is 0.0192 KA relative to UGCAUGU.

**Q.** With B7 as the binder, how does the binding signal read?
**A.** Its binding signal is 0.00935 KA relative to UGCAUGU.

**Q.** With B8 as the binder, how does the binding signal read?
**A.** Its binding signal is 0.0471 KA relative to UGCAUGU.

**Q.** How did the binding signal turn out when B9 was run?
**A.** Its binding signal is 0.0339 KA relative to UGCAUGU.

**Q.** With B10 as the binder, how does the binding signal read?
**A.** Its binding signal is 0.00799 KA relative to UGCAUGU.

**Q.** B11 was tested. Which binding signal did it give?
**A.** The binding signal was 0.0227 KA relative to UGCAUGU.

**Q.** How did the binding signal turn out when B12 was run?
**A.** Its binding signal is 0.0285 KA relative to UGCAUGU.

**Q.** With B13 as the binder, how does the binding signal read?
**A.** The binding signal was 0.0254 KA relative to UGCAUGU.

**Q.** For B14, which binding signal is on record?
**A.** Its binding signal is 0.0192 KA relative to UGCAUGU.

**Q.** With B15 as the binder, how does the binding signal read?
**A.** Its binding signal is 0.0122 KA relative to UGCAUGU.

**Q.** For B16, which binding signal is on record?
**A.** The binding signal was 0.046 KA relative to UGCAUGU.

**Q.** How did the binding signal turn out when B17 was run?
**A.** Its binding signal is 0.0152 KA relative to UGCAUGU.

**Q.** B18 was tested. Which binding signal did it give?
**A.** The binding signal was 0.0132 KA relative to UGCAUGU.

**Q.** With B19 as the binder, how does the binding signal read?
**A.** Its binding signal is 0.00991 KA relative to UGCAUGU.

**Q.** For B20, which binding signal is on record?
**A.** Its binding signal is 0.0255 KA relative to UGCAUGU.
